High-throughput results: PubChem, National Center for Advancing Translational Sciences (NCATS)
Hits are enriched below; roughly 1.5% of the tested compounds scored in any of these assays.
BRCA1 expr up: qHTS Assay to Identify Small Molecule Activators of BRCA1 Expression. AID 624202, 2012. MCF7-BRCA1-FFLuc reporter, luminescence, 48 h; response scale: scaled: vehicle 0%, 10 µM genistein 100%. 1.1% of 380,000 active. Potency, µM (top dose mostly 46.1 µM), inactives show top-dose activation, usual class: activators; also: potency is read from the fitted curve at half-maximal effect; nearly all actives have a fitted effect of over 80% in size
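MCF7 cells carrying a BRCA1-firefly luciferase reporter (2000 cells/well, phenol-red free MEM) were attached for 2 h at 37 °C, then given compounds for 48 h. Luminescence was read 15 min after luciferase reagent; activity normalized to genistein (10 microM) and DMSO.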
Akt phos inh: HTS Assay for Inhibitors of Akt Phophorylation: Primary Screen. Neuro2A IGF-stimulated pAkt S473 HTRF, 20 min; stronger effect = lower value. activity change, % for hits at 50 µM. 0.32% of 360,000 active; in the data active = activity change below about -80%; inconclusive = mostly about -51% to -80%; also: % is scaled to controls: 0 for no effect and ±100 for the full control effect
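Neuro2A cells in DMEM with 0.5% FBS, overnight at 37 deg C, given compound at single 50 µM final, then IGF (6 nM final) for 20 min at 37 deg C. Lysed; phospho-Akt Ser473 by HTRF after 24 h, 665/615 ratio.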
PINK1 modulator: A Quantitative High throughput Screen to Identify Chemical Modulators of PINK1 Expression | PINK1 immunofluorescence, high-content cytometry, 24 h | Potency, µM (highest dose often 76.6 µM), for inactives: at the top dose activation (PINK1 increase), usual class: activators | 0.2% of 410,000 active | AID 624263, 2012; active = well fitted activation curve with a large enough effect; inconclusive = small, poorly fitted or top-dose-only effect; cell line not stated here; also: potency is read from the fitted curve at half-maximal effect; % of control where 0% means no effect; nearly all actives have a fitted effect of over 65% in size
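Measures PINK1 amount and localization on or inside mitochondria by immunofluorescence. Stable cells get compounds at 5 concentrations for 24 hours before fixation and staining; CCCP controls included.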
TCR act: Activators of T cell receptors: qHTS campaign; primary human leukocytes, anti-CD3, IL-2 HTRF, 48 h; Potency, µM (highest dose often 9.22 µM), for the others: at the highest dose activation of IL-2 secretion, hits mostly activators; 330,000 tested, under 10 active; AID 504894, 2011; also: % of control where 0% means no effect
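TCR engagement came from a-CD3 beads alone, with compounds added to primary human leukocytes for 48 hr. Secreted IL-2 bridged europium cryptate- and d2-labelled anti-IL-2 antibodies, giving FRET emission at 665nm after 320nm excitation.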
An asterisk follows results filed as active; i = inactive; ? = inconclusive; / = no result shown; [ ] = another dose, or the depositor's remark. Unless noted, calls follow the shape of the dose curve; as a rule, active = well fitted curve in the direction sought with a large enough effect; inconclusive = small, poorly fitted or top-dose-only effect, or another doubt; inactive = no such curve, though single readings can be large; an effect the other way counts as inactive or inconclusive.

SMILES	BRCA1 expr up	Akt phos inh	PINK1 modulator	TCR act
Cc1ccc(-c2noc(CSc3ccccc3)n2)cc1	?	i	-1%	/
Cc1cc(NC(C)c2ccccc2)n2ncc(-c3ccccc3)c2n1 (centres undefined)	6.3µM*	i	2%	5%
COc1cc(=O)n2c(c1C(=O)NC(C)c1ccco1)CCN(C(=O)c1ccccc1SC)CC2 (centres undefined)	/	/	-1%	/
Cn1cnc2cc(NCc3ccc(Cl)cc3)ccc21	5µM*	i	2%	6%
CCOC(=O)N1CCN(C(=O)CCN2C(=O)/C(=C\c3ccc(OC)c(OC)c3)SC2=S)CC1	14%	i	32µM*	/
O=C(N/N=C/c1ccc2ccccc2c1)c1ccc(COc2ccc3c(c2)CCC3)o1	2µM*	i	17%	-1%
COCCn1c(C)cc(C(=O)COC(=O)c2ccc(NC(=O)CC#N)cc2)c1C	2.8µM*	i	1%	3%
CC(=O)NCCNC(=O)c1ccc(CSc2ccc(Cl)cc2)cc1	11µM*	i	1%	8%
CCOC(=O)N1CCN(/[N+]([O-])=N/Oc2ccc(C(F)(F)F)cc2[N+](=O)[O-])CC1	0%	/	0%	/
O=c1c2ccccc2oc2cc(NCCCN3CCOCC3)ccc12	5.6µM*	i	1%	-2%
CN(C)c1ccc(C#Cc2ccc3cc(CCCO)oc(=O)c3c2)cc1	3.2µM*	i	7%	-7%
COC(=O)Nc1nnc(/C=C/c2ccc(OC)cc2)s1	11µM*	i	-1%	0%[46.1 µM]
CC1CCCCN1C(=O)c1cnn2c1NC(=C1CC1)C=C2C(F)F (centres undefined)	1%	/	0%	/
O=[N+]([O-])c1cc2c(c([N+](=O)[O-])c1)Nc1ccccc1O2	-39%	i	14µM*	/
O=c1cc(CSc2nnc(NC3CCCCC3)s2)nc2sccn12	-12%	i	0%	3%
CN(C)/C=C/C(=O)c1ccc(Oc2ncccn2)cc1	-9%	i	2%	-2%
CCOC(=O)CSc1nnc(CNc2ccc(Cl)cc2)n1Cc1ccccc1	-3%	i	1%	4%[46.1 µM]
COC(=O)N1N=C(c2ccccc2)CC1(O)C(F)(F)F (centres undefined)	11µM*	i	/	/
O=C(CN1C(=O)c2ccccc2S1(=O)=O)c1ccccc1	-73%	i	1%	2%
Cc1ccc2c3c(c(SCC(=O)Nc4nonc4C)nc2c1)CCCC3	-7%	i	10µM*	/
Cc1ncc2c(c1CNC(=O)c1ccc3c(c1)OCO3)CCN(C(=O)/C=C/c1ccc(Cl)cc1)C2	/	/	0%	/
CCCCCc1c(-c2ccccc2OC)ncn1CCc1ccccc1OC	-52%	i	?	/
CCOc1ccc(NC(=O)CSc2nccn2C)cc1	?	/	10%[38.3 µM]	-3%[46.1 µM]
O=C(Nc1nnc(CC(c2ccccc2)c2ccccc2)s1)c1ccco1	6%	-112%*	1%	2%
CN(C)S(=O)(=O)c1cccc(C(=O)NCCNC(=O)c2cccc(S(=O)(=O)N(C)C)c2)c1	3%	i	0%	16%
SMILES	BRCA1 expr up	Akt phos inh	PINK1 modulator	TCR act
c1ccc(CSCc2cn3ccccc3n2)cc1	2.8µM*	i	-1%	-2%
COc1ccc(COc2ccc3c(C)cc(=O)oc3c2)cc1	2.5µM*	i	-1%	/
OC1(c2cccnc2)CCN(Cc2ccc3c(c2)CN(Cc2ccc(F)c(F)c2)CCO3)CC1	/	/	-1%	/
CCOC(=O)c1cc2c(nc1NC(=S)NCc1ccccc1)CCCC2	4.5µM*	i	6%	1%[46.1 µM]
COc1ccc(NC(=O)CCCc2ccccc2)cc1OC	11µM*	i	0%	-29%
CCn1c(C(C)NC(=O)c2cccs2)nc2ccccc21 (centres undefined)	28%	i	1%	8%
Cc1ccc(CN2CCc3nnc(C(C)NC(=O)c4cc(F)ccc4F)n3CC2)o1 (centres undefined)	/	/	1%	/
Cc1cc(C)cc(C(=O)Nc2nc3ccccc3[nH]2)c1	7.9µM*	i	11%	-1%
O=C(Cc1ccc(Cl)c(Cl)c1)OCC(=O)c1ccc[nH]1	-18%	i	6%	1%
Cc1ccc(SCCN2CCC(C(C)(C)C)CCC2=O)cc1 (centres undefined)	?	i	3%	-14%
CN1CCC/C1=C/C=C1\SC(=S)NC1=O	10µM*	i	3%	2%[46.1 µM]
Cc1cc(C)cc(OCc2nc3ncc(Br)cc3[nH]2)c1	-51%	i	14%	-13%
c1ccc2c(N3CCNCC3)nc(-c3ccoc3)nc2c1	/	/	0%	/
Clc1ccc(-c2noc(CN3CCCC3)n2)cc1	13µM*	i	2%	3%
CCOc1ccc(NC(=O)Cn2cnc3sc(C)c(S(=O)(=O)N4CCN(c5ccccc5OC)CC4)c3c2=O)cc1	/	/	0%	/
O=C1c2cccnc2C(O)N1Cc1ccc(F)cc1 (centres undefined)	6%	-95%*	-3%[38.3 µM]	-3%[46.1 µM]
O=C(COc1ccc2c(c1)OCO2)Nc1ccc2c(c1)oc1ccccc12	70%	-96%*	19%	-1%
CCCCN(C)C(=O)c1cc2cc3ccc(OC)cc3nc2o1	4.5µM*	i	4%	-2%
COc1cc2nc(NC3CCN(Cc4ccccc4)CC3)nc(N3CCCN(C)CC3)c2cc1OC	-35%	/	-1%	/
CCc1ccc(-c2ccc(SCC(=O)NCC3CCCO3)nn2)cc1 (centres undefined)	2.5µM*	i	0%	3%
O=C(Cn1cnc2c(NCc3ccccc3)ncnc21)NCc1ccccn1	10%	i	2%	-2%[46.1 µM]
CCOc1ccc(NC(=O)Cn2cc(C(=O)c3ccccc3)c(=O)c3cc4c(cc32)OCO4)cc1	-3%	/	0%	/
COc1ccccc1CCNCc1cc2cccc(C)c2nc1-c1cccs1	/	/	-1%	/
Cc1ccc(C(=O)NCCc2ccccc2)cc1S(=O)(=O)N1CCOCC1	11µM*	i	2%	-5%
COc1ccccc1C1CN(Cc2ccc(Sc3nncn3C)o2)Cc2ccccc2O1 (centres undefined)	/	/	0%	/
SMILES	BRCA1 expr up	Akt phos inh	PINK1 modulator	TCR act
CCC(Oc1ccccc1)C(=O)Nc1nnc(S(=O)(=O)N(CC)CC)s1 (centres undefined)	/	/	2%	/
COCC(=O)Nc1cc(C(=O)N2CCCC(C(N)=O)C2)cc2nc(-c3ccccc3)n(C)c12 (centres undefined)	/	/	0%	/
c1cc(-c2noc(CC3CCCCC3)n2)ccn1	14%	i	2%	2%
O=C(NCC1CCCO1)c1sc2cc(Cl)ccc2c1Cl (centres undefined)	10µM*	i	-1%	-5%[46.1 µM]
CC(C)CC(=O)Nc1ccc2oc(-c3cccnc3)nc2c1	?	i	-4%[38.3 µM]	3%
CC(C)(C)n1nnnc1C(c1ccccn1)N1CCN(C(c2ccccc2)c2ccccc2)CC1 (centres undefined)	1%	i	0%	3%
